Screening data: PubChem, National Center for Advancing Translational Sciences (NCATS)
Compounds with a hit are over-represented: about 21% of the library has one in this group of screens.
Pf growth 48h: inhibits P. falciparum growth in the first generation, 48 h | P. falciparum luciferase growth in erythrocytes, 48 h | Potency, µM (doses to about 28.7 µM), most hits filed as inhibitors | hit rate 5.9% among 310,000
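Luminescence readout; reporter = integrated firefly luciferase in P. falciparum. RBC culture at 2% hematocrit, 0.1% parasitemia final, 37 C/5% CO2; decreased signal taken as growth inhibition.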
CHX counter: counter-screen for Shiga toxin inhibitors: cycloheximide protein synthesis inhibition | cell reporter, cycloheximide protein synthesis inhibition counterscreen | max response, % | hit rate 12% among 300,000; in the data active = max response mostly above about 13%, no sharp cut-off; inactive = mostly below about 14%; note: read at 38.3 µM for the half of the compounds with a filed dose
Pf growth 96h: P. falciparum growth inhibition at 96 hour, primary screen for plastid delayed-death inhibitors | P. falciparum luciferase reporter growth, 96 h | Potency, µM (highest dose often 28.7 µM), usual class: inhibitors | hit rate 6.9% among 320,000
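P. falciparum expressing integrated firefly luciferase grown in erythrocytes (2% hematocrit, 0.05% parasitemia final) with compounds for 96 hours at 37 C, 5% CO2. Growth inhibition read as loss of luminescence after adding luciferase detection reagent.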
SARS PLpro yeast: blocks SARS-CoV papain-like protease in a yeast assay. Potency, µM (top dose mostly 32.9 µM), usual class: activators. S. cerevisiae expressing SARS-CoV PLpro, growth rescue. hit rate 0.19% among 330,000; calls by dose curve; note: nearly all actives have a fitted effect of over 55% in size
Shiga inhibitor: Shiga toxin inhibition; Vero cells, Shiga toxin protein synthesis inhibition reporter; inhibition, % at 38.7 µM; hit rate 9.2% among 290,000; AID 2315; in the data active = inhibition mostly above about 28%, no sharp cut-off; inactive = mostly below about 43%
NS1 function inh: inhibitors of influenza NS1 protein function | Potency, µM (highest dose often 46.1 µM) | hit rate 0.4% among 270,000 | AID 2326; calls by dose curve; note: actives are rising curves; nearly all actives have a fitted effect of over 50% in size
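Compounds were scored for reversing the slow growth caused by influenza A NS1 in S. cerevisiae, measured by optical density at 600 nm. Assay medium contained 2% galactose at pH 6.0; NS1-free yeast of the same strain were the positive control.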
A number is an active result; n = inactive; u = inconclusive; x = no result shown; [ ] = dose if it differs, or a comment. Unless noted, calls come from the whole dose curve; as a rule, active = well fitted inhibition curve with a large enough effect; inconclusive = small, poorly fitted or top-dose-only effect, or another doubt; inactive = no such curve, though single readings can be large or run the other way.

SMILES	Pf growth 48h	CHX counter	Pf growth 96h	SARS PLpro yeast	Shiga inhibitor	NS1 function inh
O=C(Nc1ccc2oc(-c3ccccc3Cl)nc2c1)c1ncn[nH]1	n	42.8	x	n	112.6	n
Cc1ccc2[nH]c3c(c2c1)CCCC3C(N)=O (stereo not given)	n	n	n	n	n	n
CCN(CC(=O)NC1CCS(=O)(=O)C1)S(=O)(=O)c1ccc(Cl)c(C(F)(F)F)c1 (stereo not given)	n	x	n	n	x	x
CC(C)c1nnc(NC(=O)CCC(=O)N2CCN(c3ccccn3)CC2)s1	n	n	n	n	n	1µM
O=C(CN1CCCCCC1)NN(Cc1ccccc1)c1ccccc1	n	n	n	n	n	n
O=C(O)c1ccccc1SCc1cn2ccccc2n1	n	n	n	n	n	u
CCNC(=O)CC1C(=O)N(c2ccccc2)C(=O)N1Cc1ccc(OC)cc1 (stereo not given)	n	12.9	u	n	n	n
N[C@H](C(=O)O)[C@@H](O)c1cnc[nH]1	x	x	x	x	x	n
Cc1ccc(/C=C/C(=O)N2CCc3ccccc32)o1	n	50	n	n	103	n
COc1ccc(S(=O)(=O)N(CC(=O)NC2CC2)c2ccc(C)cc2)cc1	n	n	u	n	n	n
C/C(=N\NC(=O)c1cc(C)[nH]n1)c1ccc(-c2ccccc2)cc1	u	n	u	n	55	n
CC(C)(N)CO[C@H]1C[C@H]2CC[C@@]1(C)C2(C)C	x	x	x	x	x	n
NCCCNc1nc(N)c([N+](=O)[O-])c(NC2CCCCC2)n1	2.33µM	n	u	n	n	n
O=C(CN1CCCC1)N/N=C/c1c(O)ccc2ccccc12	n	n	u	n	n	n
COc1ccc(N(CC(=O)N2CCOCC2)S(C)(=O)=O)cc1	n	n	u	n	n	n
CCc1ccc(NC(=O)C(=O)NCC2CCCO2)cc1 (stereo not given)	n	45.7	n	n	101.2	x
O=c1c2ccccc2cnn1-c1ccc(Cl)cc1	n	35.5	n	n	93.0	n
COc1ccc(N(C(=O)CCl)C(C(=O)NCCc2ccccc2)c2cccs2)cc1 (stereo not given)	14.7µM	n	n	n	n	n
O=C(NNc1nc(-c2ccccc2)cs1)c1ccc(F)cc1	11.7µM	n	9.28µM	n	n	x
CCc1ccc(OCC(=O)Nc2ccc(S(=O)(=O)Nc3cc(C)on3)cc2)c(Br)c1	n	n	n	n	n	n
COc1ccc(C2Nc3cc(OC)ccc3-n3cccc32)cc1 (stereo not given)	u	n	n	n	n	n
Oc1[nH]c2ccccc2c1N=Nc1cccc(Cl)c1	n	28.1	u	n	33.9	n
Cc1cc(C)n(C(=O)CCCC(=O)n2nc(C)cc2C)n1	n	n	n	n	n	n
CCc1nnc(NC(=O)c2ccc(Br)c(S(=O)(=O)N3CCOCC3)c2)s1	n	n	n	n	n	n
O=C(NCCS(=O)(=O)N1CCN(c2ccccc2F)CC1)c1cccc(Br)c1	n	n	n	n	n	n
SMILES	Pf growth 48h	CHX counter	Pf growth 96h	SARS PLpro yeast	Shiga inhibitor	NS1 function inh
COC(=O)c1cn[nH]c1NC(=S)Nc1ccccc1C	n	45	n	n	92	n
COC(=O)c1sccc1NC(=O)c1ccccc1[N+](=O)[O-]	n	n	1.9µM	n	n	n
N#Cc1nc(-c2ccc(F)cc2)oc1NCCN1CCOCC1	n	n	n	n	n	n
Cc1ccc(S(=O)(=O)N2[C@@H](c3ccc(Cl)cc3)C(C(=O)O)=CC[C@H]2c2cccs2)cc1	u	x	n	n	x	x
S=C(NCc1ccco1)Nc1ccc(Br)cn1	n	11.0	u	n	n	n
Cc1oc(CC(C)C)cc1C(=O)NCCCC(=O)O	n	n	u	n	n	n
OCCN1CCN(CCCc2c3c(cc4c2CCC4)CCC3)CC1	11.7µM	n	11.7µM	n	n	n
CC(=O)c1c(C)[nH]c(C(=O)OCC(=O)NCc2cccs2)c1C	n	x	n	n	x	x
COc1cccc(CC(=O)Nc2cc(S(=O)(=O)N3CCOCC3)ccc2N2CCOCC2)c1	u	n	10.4µM	n	n	x
O=C(OCc1cnc(Cl)s1)c1c(F)cccc1F	n	n	n[1.15 µM]	n	n	n
Cc1ccc(C)c(N(C(=O)c2ccco2)C(C(=O)NC2CCCC2)c2ccco2)c1 (stereo not given)	u	n	n	n	n	n
CCN(CC)S(=O)(=O)c1cc(C(=O)Nc2cc(C)on2)ccc1Cl	u	n	u	n	n	n
Cc1ccc(Cn2c(=O)c3c(nc4n3CCN4Cc3ccco3)n(C)c2=O)cc1	13µM	n	n	n	n	u
COC(=O)c1c(-c2ccc(OC)cc2)sc2ccccc12	u	x	u	n	x	x
Cc1cc(OC(=O)c2ccccc2C)c([N+](=O)[O-])c(=O)[nH]1	n	n	n	n	n	n
Clc1nc2c(ccc3ccccc32)[nH]1	n	41	n	n	71	n
Cc1ccc(C#CC[N+]2(C)CCCCC2)cc1	6.57µM	n	1.85µM	n	n	n
CCN(C(=O)CSc1nnc(C)n1-c1cccc(C)c1)C1CCS(=O)(=O)C1 (stereo not given)	n	x	n	n	x	x
COc1ccc(C(=O)CN2C(=O)c3ccccc3C2=O)cc1	n	30	n	n	58	n
CCn1c(C)c(C(C)=O)c(N2CCN(c3ccccc3)CC2)nc1=S	x	n	n	n	n	n
CCC(=O)c1ccc(N2CCC(C)CC2)c(F)c1	n	30.4	n	n	36.1	n
O=C(N/N=C/c1ccccn1)c1ccc(Cl)cc1	15µM	46	n	n	102	n
C=C1CC[C@H](O)C/C1=C/C=C1\CCC[C@]2(C)[C@@H]([C@H](C)/C=C/[C@H](C)C(C)C)CC[C@@H]12	u	x	n	x	x	x
Cc1ccccc1Nc1nc(N)c2ccccc2n1	n	21	u	n	52	n
CC(=O)c1cccc(Nc2nc(-c3ccccc3)cs2)c1	n	33.0	u	n	106.9	n
SMILES	Pf growth 48h	CHX counter	Pf growth 96h	SARS PLpro yeast	Shiga inhibitor	NS1 function inh
O=C(/C=C/c1cccs1)NCc1ccccc1	n	35	n	n	n	n
CC(C)c1ccc(/C=C/c2[nH]c(=O)[nH]c(=O)c2[N+](=O)[O-])cc1	n	12.7	n	n	18.8	n
CCC(=O)c1ccc(OCC(=O)OCC(=O)NCC2CCCO2)cc1 (stereo not given)	n	19	n	n	n	n
O=c1cnnc(N/N=C/C2CC=CCC2)[nH]1 (stereo not given)	n	n	n	n	n	x
CCOc1cccc2cc(-c3nnc(NCc4ccco4)s3)c(=O)oc12	n	n	u	n	40.4	n
O=S(=O)(c1ccccc1)N1CCN(c2nc(-c3ccc(F)cc3)nc3cc(Cl)ccc23)CC1	x	n	x	x	n	x
Cc1nc(C)c(C(=O)N2CCCC(CCC(=O)NCc3ccc(F)c(F)c3)C2)s1 (stereo not given)	n	n	9.3µM	n	n	n
